Inconclusive results are not listed. Activity calls are given as the source filed them. Unless noted, calls follow the shape of the dose curve; as a rule, active = well fitted cell-killing curve with a large enough effect; inconclusive = small, poorly fitted or top-dose-only effect; inactive = flat fitted curve, though single readings scatter.
Legend:
[1] = Cell Viability - LYMP2-025 (AID 976); also: series mostly up to about 92 µM
Procedure, shortened: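 Human lymphoblastoid LYMP2-025 cells, 2500/well, exposed 24 h at 37 C in complete medium in 1536-well qHTS. Viability as cellular ATP by CellTiter-Glo luminescence; AC50 from Hill fits of concentration-response data.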

[2] = Cell Viability - LYMP2-002 (AID 977); also: series mostly up to about 92 µM
Procedure, shortened: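 Luminescent ATP readout (CellTiter-Glo, 30 min room temperature) after 24 h compound exposure at 37 C of a human lymphoblastoid line, 2500 cells/well. AC50 values derived by standard Hill fitting of qHTS concentration-response data.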

[3] = Cell Viability - LYMP2-006 (AID 978); also: series mostly up to about 92 µM; nearly all actives have a fitted effect of over 60% in size
Procedure, shortened: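 Concentration-dependent loss of intracellular ATP in a human lymphoblastoid line after 24 hr treatment at 37 C was measured by CellTiter-Glo luminescence, with AC50 values obtained from standard Hill-equation modelling.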

[4] = Cell Viability - LYMP2-007 (AID 979);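 also: cells exposed to compound for 24 h before reading; nearly all actives have a fitted effect of over 60% in size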
Procedure, shortened: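 Human lymphoblastoid LYMP2-007 cells (2500/well) preincubated 5 h at 37 C, then treated 24 h at 37 C in complete medium. Viability by CellTiter-Glo ATP luminescence after 30 min at room temperature; AC50 from Hill fits.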

[5] = Cell Viability - LYMP2-008 (AID 980); also: nearly all actives have a fitted effect of over 60% in size
Procedure, shortened: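 LYMP2-008 lymphoblastoid cells (2500/well) plated 5 h, then treated 24 h at 37 C in complete medium. Viability read as intracellular ATP by CellTiter-Glo luminescence after 30 min at room temperature; AC50 from Hill fits.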

[6] = Cell Viability - LYMP2-010 (AID 981); also: nearly all actives have a fitted effect of over 55% in size
Procedure, shortened: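 Human lymphoblastoid LYMP2-010 cells (2500/well) treated 24 h at 37 C in complete medium; viability read as intracellular ATP by CellTiter-Glo luminescence. AC50 from Hill fits of concentration-response data; tetraoctylammonium bromide positive control.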

[7] = Cell Viability - LYMP2-012 (AID 982);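 also: cellular ATP by luciferase luminescence where a drop means cytotoxicity; cells exposed to compound for one day before reading; nearly all actives have a fitted effect of over 55% in size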
[8] = Cell Viability - LYMP2-014 (AID 983); also: series mostly up to about 92 µM; nearly all actives have a fitted effect of over 50% in size
Procedure, shortened: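 LYMP2-014 human lymphoblastoid cells, 2500/well, treated 24 h at 37 C in complete medium; viability by CellTiter-Glo ATP luminescence after 30 min at room temperature. AC50 from Hill fits of qHTS concentration-response; tetraoctylammonium bromide positive control.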

[9] = Cell Viability - LYMP2-016 (AID 984); also: nearly all actives have a fitted effect of over 55% in size
Procedure, shortened: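 Acute toxicity in a Coriell human lymphoblastoid line is scored as loss of intracellular ATP over 24 h of treatment in complete medium. CellTiter-Glo signal is fitted across concentrations with the Hill equation to give AC50.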

[10] = Cell Viability - LYMP2-018 (AID 985);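 also: compound exposure lasted 24 hr at 37 °C; nearly all actives have a fitted effect of over 50% in size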
Procedure, shortened: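 Human lymphoblastoid LYMP2-018 cells, 2500/well, settled 5 hr at 37 C then exposed to compound 24 hr at 37 C; intracellular ATP measured by CellTiter-Glo luminescence. AC50 from Hill-equation concentration-response fits.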

[11] = Cell Viability - LYMP2-020 (AID 986); also: series mostly up to about 92 µM; nearly all actives have a fitted effect of over 55% in size
Procedure, shortened: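 Human lymphoblastoid LYMP2-020 cells (2500/well) preincubated 5 h at 37 C, then treated 24 h at 37 C. Viability measured as intracellular ATP by CellTiter-Glo luminescence after 30 min at room temperature; AC50 from Hill fits.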

[12] = Cell Viability - LYMP2-022 (AID 987); also: nearly all actives have a fitted effect of over 55% in size
Procedure, shortened: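 LYMP2-022 lymphoblastoid cells (2500/well, complete medium) were treated with compounds for 24 hours at 37 C; intracellular ATP was then read by CellTiter-Glo luminescence after 30 min at room temperature. AC50 values were derived from Hill-equation fits.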

[13] = Cell Viability - LYMP2-024 (AID 988); also: nearly all actives have a fitted effect of over 60% in size
Procedure, shortened: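 Human lymphoblastoid LYMP2-024 cells (2500/well) rested 5 hr, then treated with compound for 24 hr at 37 C in complete medium. Viability was measured as intracellular ATP by CellTiter-Glo luminescence. AC50 values came from Hill-equation fits.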

[14] = Cell Viability - LYMP2-026 (AID 989); also: nearly all actives have a fitted effect of over 50% in size
Procedure, shortened: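 Human lymphoblastoid LYMP2-026 cells, 2500/well, exposed to compound 24 h at 37 C in complete medium. Viability as intracellular ATP by CellTiter-Glo luminescence; AC50 from Hill fits of qHTS concentration-response.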

[15] = Cell Viability - LYMP1-002 - Assay at 40 hr (AID 994); also: nearly all actives have a fitted effect of over 60% in size
Procedure, shortened: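 LYMP1-002 human lymphoblastoid cells (2500/well, complete medium) were treated with compounds for 40 hr at 37 C. Intracellular ATP was measured by CellTiter-Glo luminescence, and AC50 values came from Hill-equation fits of concentration-response data; tetraoctylammonium bromide was the positive control.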

[16] = qHTS Assay for Identification of Small Molecule Inducers of Hypoxia Response (AID 2120; active = well fitted curve in the direction sought with a large enough effect in the signal ratio, with a control signal flat, not every such curve was filed as active; the % refers to the signal ratio)
Procedure, shortened: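 HRE-bla ME-180 cells in Opti-MEM with 0.5% dialyzed FBS, pre-plated 4-5 h, then compound titration for 17 h at 37 degrees Celsius. CCF4 loaded 2.5 h at room temperature; 460/530 nm ratio gave %Activity and AC50 for induction.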

[17] = Cell Viability - LYMP1-002 - Assay at 24 hr (AID 993)
Procedure, shortened: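 Human lymphoblastoid LYMP1-002 cells (2500/well) treated 24 h at 37 °C; viability as intracellular ATP by CellTiter-Glo luminescence. Tetraoctylammonium bromide as positive control; AC50 from Hill-equation fits of qHTS concentration-response.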

Measured: Potency

Cc1ccc([N+](=O)[O-])c(N)c1
not listed: [17]
inactive: all other assays above

Cc1cccc(C)c1[N+](=O)[O-]
inactive: all assays above

CCC(C)O (stereo not drawn)
not listed: [14]
inactive: all other assays above

Cc1ccc(C(=O)O)cc1
inactive: all assays above

CC1CCCO1 (stereo not drawn)
not listed: [17]
inactive: all other assays above

CC/C(C)=N/O
not listed: [14]
inactive: all other assays above

c1ccc(Oc2ccccc2)cc1
not listed: [17]
inactive: all other assays above

C1CCCC1
inactive: all assays above

Nc1ccccc1[N+](=O)[O-]
not listed: [14]
inactive: all other assays above

Nc1c(Cl)cc(Cl)cc1Cl
not listed: [17]
inactive: all other assays above

COC(=O)CCCC(=O)OC
inactive: all assays above

CSCCC=O
not listed: [10]
inactive: all other assays above

CCCCC=O
not listed: [17]
inactive: all other assays above

C=CCn1c(=O)n(CC=C)c(=O)n(CC=C)c1=O
not listed: [17]
inactive: all other assays above

NC(=S)NNC(N)=S
not listed: [14]
inactive: all other assays above

O=Cc1ccccc1Cl
not listed: [10]
inactive: all other assays above

Nc1nc(CC(=O)O)cs1
inactive: all assays above

Clc1ccccn1
not listed: [14]
inactive: all other assays above
